From PubChem BioAssay
Results filed as inconclusive are left out. Active and inactive are the calls of the source.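 The calls were made as follows, unless noted: active = viability at or below 27.92% in each of two runs, the all-compound median minus 4 SD; inconclusive = no clear call, values can overlap the other calls; inactive = the rest.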

Legend:
[1] = reduced viability of SK-BR-3 breast cancer cells – cell-based, 24 h, human, pilot screen (AID 572;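 active = viability at or below 10% of carrier control in both of two separate runs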;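 also: compound exposure lasted between 18 and 24 h rather than exactly 24 h; 100% = carrier-treated control wells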); details: SK-BR-3 viability, CellTiter-Glo luminescence, at 10 µM, stronger effect = lower value
[2] = HUVEC growth inhibition – cell-based, human, primary screen (AID 575;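 active = viability at or below 30% in both replicate assays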;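 also: 100% = median of untreated cell wells with 0.1% DMSO on each plate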); details: HUVEC proliferation, CellTiter-Glo luminescence, 72 h; at 10 µM; stronger effect = lower value
[3] = H69AR cell proliferation blockers – human, duplicate replicates, primary screen (AID 580;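 active = viability at or under a set limit in both replicates, limit being median viability minus 3 SD, cut at about 48% in these data, passing the limit was not always enough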;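 also: 100% = mean luminescence of untreated wells and 0% = no signal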); details: H69AR lung tumor cells viability, ATP luminescence, 72 h; at 10 µM; stronger effect = lower value
[4] = MRP1 drug-resistance reversers in H69AR cells – cell-based, doxorubicin co-treatment, pilot screen (AID 601;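 active = viability loss from added drug above about 55%, and viability with drug at most 40%, in both replicates, limit read from the data, passing the limit was not always enough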); details: CellTiter-Glo, 72 h, at 10 µM; for differential viability (reversal): stronger effect = higher value
[5] = yeast transport mutant growth inhibition pilot in 384-well plates, post-Golgi transport modulator project (AID 636; in the data active = inhibition above about 31%); details: absorbance 615 nm, about 18 h, stronger effect = higher value
[6] = growth suppression of yeast trafficking mutant, preliminary HTS, modulators of trafficking downstream of Golgi apparatus project, 1536-format plate, OD 615 nm (AID 637; in the data active = inhibition above about 30%); details: yeast transport mutant growth, absorbance 615 nm, 18 h; stronger effect = higher value
[7] = S. cerevisiae growth inhibition in permissive medium (OD615), pilot counter-assay for S. cerevisiae lifespan shortening project, permissive growth control (AID 705;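 active = growth inhibition above 25% in both replicates, a cutoff set 3 SD above the mean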); details: OD615, 24 h, at 10 µM, stronger effect = higher value
[8] = S. cerevisiae growth inhibition in restrictive medium, OD615, pilot screen, restrictive growth control, yeast lifespan reduction project (AID 706;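 active = growth inhibition above a set limit, 3 SD over mean compound inhibition, in both replicates, cut at about 43% in these data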;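 also: modified DeaD lifespan yeast strain shifted to restrictive glucose medium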); details: OD615, 48 h, at 10 µM, stronger effect = higher value
[9] = doxorubicin toxicity protection in MRP-1 cells – H69AR cells, CellTiter-Glo, duplicate, MRP-1 activator project, pilot screen (AID 807;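 active = viability increase at or above a cutoff of the median across tested compounds plus 3 SD, cut at about 8.5% in these data, passing the limit was not always enough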;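 also: compound pretreatment 18-22 h then 72 h combined with doxorubicin; 0% = doxorubicin alone and 100% = vehicle without doxorubicin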); details: H69AR viability with doxorubicin, CellTiter-Glo luminescence; at 10 µM; stronger effect = higher value
[10] = viability of HCT116 without oncogenic beta-catenin – human colon tumor cells, pilot screen (AID 823;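 active = cell viability at or below a set limit in both duplicate runs, the limit being the all-compound median minus 4 SD, cut at about 23% in these data, passing the limit was not always enough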;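 also: 0% = wells killed by 20 µM Hyamine and 100% = untreated DMSO cell wells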); details: HCT116 beta-catenin knockout viability, CellTiter-Glo, 60 h; at 10 µM; stronger effect = lower value
[11] = viability of PTEN-null HCT116 cells – cell-based, HCT116 clonal line, CellTiter-Glo, pilot screen (AID 824); details: HCT116 PTEN-deleted viability, 60 h, at 10 µM, stronger effect = lower value;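 also: 0% = 20 µM Hyamine control and 100% = vehicle cell control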
[12] = RAM pathway blockade in budding yeast – dse1pr::URA3 reporter, 5-FOA selection, pilot screen (AID 869;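 active = inhibition over a set limit, the all-compound mean plus 3 SD, in both replicate runs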;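 also: 0% = DMSO wells with no growth and 100% = 10 µM 1-NA-PP1 with full growth; RAM network block rescues cells from 5-FOA so hits raise OD615 growth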); details: S. cerevisiae dse1pr::URA3 5-FOA growth, OD615, 2 d; at 10 µM; stronger effect = higher value; strain carries analog-sensitive mutant Cbk1 kinase
[13] = RAM signaling pathway blockade in yeast – S. cerevisiae, Pdr1DBD-CYC8 efflux-inhibited sensitized strain, primary screen (AID 1298;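 active = RAM network inhibition above 8.4% in each of two replicates, 3 SD over the compound average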;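 also: 0% = DMSO untreated cells without growth and 100% = 10 µM 1-NA-PP1 full growth; higher means more yeast growth rescued from 5-FOA killing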); details: S. cerevisiae cbk1-as DSE1-URA3 strain, 5-FOA growth OD615, 2 d; at 50 µM; stronger effect = higher value
[14] = H69AR cells + 2 uM doxorubicin, measured here: viability with 2 uM doxorubicin, stronger effect = lower value
[15] = H69AR cells, compound alone cytotoxicity

| Structure (SMILES) | viability [1] | viability [2] | viability [3] | differential viability (reversal) ([4]; H69AR cells + 2 uM doxorubicin) | viability [4, 14] | viability [4, 15] | inhibition [5] | inhibition [6] | growth inhibition [7] | growth inhibition [8] | viability increase [9] | viability [10] | viability [11] | inhibition [12] | RAM network inhibition [13] |
| --- | --- | --- | --- | --- | --- | --- | --- | --- | --- | --- | --- | --- | --- | --- | --- |
| CC12CN3CCN(CC(C3)C1(O)CN1CCCCC1)C2 (stereo not given) | 119% (inactive) | 95.5% (inactive) | 92.5% (inactive) | 3.25% (inactive) | 89.2% | 92.5% | -8.13% (inactive) | -0.18% (inactive) | -9.73% (inactive) | -6.28% (inactive) | -1.63% (inactive) | 88.3% (inactive) | 85.1% (inactive) | 1.06% (inactive) | 1.07% (inactive) |
| COCc1cc(C)nc(Nc2ccc(C)cc2C)c1C#N | 70% (inactive) | 84.8% (inactive) | 104% (inactive) | 9.25% (inactive) | 95.1% | 104% | -2.43% (inactive) | 2.46% (inactive) | -9.57% (inactive) | -2.85% (inactive) | -4.12% (inactive) | 97.2% (inactive) | 90.6% (inactive) | 1.15% (inactive) | 0.15% (inactive) |
| CC1=C(C(=O)OC2CCCCCC2)C(c2ccc(C)o2)C2=C(CCCC2=O)N1 (stereo not given) | 124% (inactive) | 102% (inactive) | 97.2% (inactive) | -3.5% (inactive) | 101% | 97.2% | -1.49% (inactive) | 2.38% (inactive) | -11.2% (inactive) | -22.5% (inactive) | -2% (inactive) | 70.8% (inactive) | 78.8% (inactive) | 1.77% (inactive) | 1.63% (inactive) |
| CCn1c(C(C#N)/C(=N\S(=O)(=O)c2cccs2)c2ccccc2)nc2ccccc21 (stereo not given) | 112% (inactive) | 96.2% (inactive) | 81.7% (inactive) | -12.6% (inactive) | 94.3% | 81.7% | 0.26% (inactive) | -1.15% (inactive) | -26.8% (inactive) | -15% (inactive) | -3.19% (inactive) | 87.4% (inactive) | 90.2% (inactive) | 1.55% (inactive) | 5.16% (inactive) |
| O=C(COc1ccc(F)cc1)Nc1ccc(-n2cnnn2)cc1 | 103% (inactive) | 107% (inactive) | 93.1% (inactive) | 12% (inactive) | 81.1% | 93.1% | -4% (inactive) | -1.27% (inactive) | 2.42% (inactive) | 2.31% (inactive) | 3.62% (inactive) | 102% (inactive) | 100% (inactive) | 0.61% (inactive) | 0.57% (inactive) |
